Assay results reported in PubChem BioAssay AID1445 (SRMLSC, 2008).
In all, about 220,000 compounds went through this assay and about 910 (0.41%) were called active. Only a selection was taken, and actives are over-represented in it overall. Results with a measured potency or affinity are listed apart. Unmarked numbers belong to inactive results.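 The calls were made as follows: active = primary inhibition above the hit cutoff, then over 50% inhibition at one or more dose response concentrations (cut at about 23% in these data, passing the limit was not always enough); inconclusive = conflicting primary data, or primary hits not chosen for dose response; inactive = low primary inhibition, or under 50% at every dose.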

What follows are compounds tested against Aminopeptidase N (Plasmodium falciparum (isolate 3D7)) (UniProt O96935) (assay: malaria alanyl aminopeptidase activity blockers – biochemical, fluorogenic H-Leu-NHMec substrate, 1536-well (AID 1445;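 also: plate controls were DMSO full reaction for no effect and no enzyme background for full effect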)). Settings: recombinant M1AAP, H-Leu-NHMec fluorogenic kinetic assay; at 30 µM, stronger effect = higher value unless noted.
Chain of Aminopeptidase N (Plasmodium falciparum (isolate 3D7)) (O96935 whole entry, looked up): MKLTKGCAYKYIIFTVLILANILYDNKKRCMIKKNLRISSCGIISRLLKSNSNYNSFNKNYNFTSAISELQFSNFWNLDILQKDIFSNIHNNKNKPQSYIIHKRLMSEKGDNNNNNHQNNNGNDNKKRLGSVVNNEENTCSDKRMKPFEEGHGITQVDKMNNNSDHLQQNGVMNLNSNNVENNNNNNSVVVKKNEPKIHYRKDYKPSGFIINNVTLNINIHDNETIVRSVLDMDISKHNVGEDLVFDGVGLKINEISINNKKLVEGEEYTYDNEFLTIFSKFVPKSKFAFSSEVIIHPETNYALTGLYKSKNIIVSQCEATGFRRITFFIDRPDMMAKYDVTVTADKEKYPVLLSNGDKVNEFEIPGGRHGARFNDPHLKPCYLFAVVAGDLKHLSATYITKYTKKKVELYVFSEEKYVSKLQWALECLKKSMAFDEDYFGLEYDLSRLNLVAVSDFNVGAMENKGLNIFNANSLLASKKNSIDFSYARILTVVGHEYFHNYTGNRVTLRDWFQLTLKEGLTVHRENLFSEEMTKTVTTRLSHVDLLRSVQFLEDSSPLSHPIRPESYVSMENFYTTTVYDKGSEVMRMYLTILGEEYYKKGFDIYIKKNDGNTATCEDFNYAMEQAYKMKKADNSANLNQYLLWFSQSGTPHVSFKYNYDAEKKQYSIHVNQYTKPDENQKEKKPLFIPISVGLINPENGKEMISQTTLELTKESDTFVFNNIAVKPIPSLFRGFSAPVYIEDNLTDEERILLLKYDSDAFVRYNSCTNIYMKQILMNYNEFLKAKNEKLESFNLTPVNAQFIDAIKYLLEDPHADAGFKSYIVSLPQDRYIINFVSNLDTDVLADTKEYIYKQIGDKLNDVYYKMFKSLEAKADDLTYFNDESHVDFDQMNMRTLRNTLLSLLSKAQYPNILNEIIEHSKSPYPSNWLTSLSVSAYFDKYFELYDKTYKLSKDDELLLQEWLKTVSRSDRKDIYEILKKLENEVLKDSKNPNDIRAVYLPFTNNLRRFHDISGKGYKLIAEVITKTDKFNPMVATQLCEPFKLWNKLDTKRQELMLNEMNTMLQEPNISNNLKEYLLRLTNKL
Compound `O=C(COc1cccnc1[N+](=O)[O-])Nc1ccccc1Sc1ccccc1` has an inhibition of -2.34%.
Compound `CCOC(=O)c1c(-c2ccc(C)o2)csc1NC(=O)CSc1ncn[nH]1` has an inhibition of 0.41%.
With `COc1cccc(-c2nnc(SCc3cccnc3)o2)c1` the inhibition was 1.1%.
`NS(=O)(=O)c1ccc(-c2ccc(/C=N/NC(=O)c3ccc([N+](=O)[O-])cc3)o2)cc1` gave an inhibition of 2.02%.
In the case of `Cc1cc(C)c2c(-n3cccc3)c(C(=O)O)sc2n1`, the inhibition is reported as 12.2%.
Compound `Cc1cc(S(=O)(=O)Nc2cccc(Cl)c2)c(C)s1` has an inhibition of 7.05%.
Work on `COc1cc(CNc2ccc(O)cc2)cc(Br)c1OCc1ccccc1F` yielded an inhibition of 7.46%.
`COc1nc(Nc2ccc([N+](=O)[O-])cc2)nc(NC2CCCCC2)n1` showed an inhibition of 8.38%.
`Cn1cc(/C=C2\SC(=S)N(NC(=O)c3ccccc3)C2=O)c2ccccc21` gave an inhibition of 3.01%.
Compound `O=C(Nc1ccccc1Oc1ccccc1)c1cccc([N+](=O)[O-])c1` has an inhibition of 6.7%.
`O=C(NCc1ccccn1)C1C2C=CC(C2)C1C(=O)Nc1ccc(F)cc1` (stereo not given) showed an inhibition of 18.1%.
`O=C(c1ccco1)N1N=C(c2ccc(Br)cc2)CC1(O)C(F)(F)F` (stereo not given) showed an inhibition of -1.14%.
With `O=C(O)CC(c1ccc(Cl)cc1)n1cccc1` (stereo not given) the inhibition was 8.45%.
In the case of `Cc1ccc2c(CNCc3ccco3)cc(=O)oc2c1`, the inhibition is reported as 7.2%.
In the case of `Oc1ccccc1CNc1cnc2ccccc2c1`, the inhibition is reported as 9.27%.
For `O=C(O)CC(NC(=O)C(c1ccccc1)c1ccccc1)c1ccc(F)cc1` (stereo not given), the inhibition was -1.82%.
Compound `CCC(=O)NCc1cc(-c2nn(C)c(=O)c3ccccc23)ccc1C` has an inhibition of 3.73%.
In the case of `CC(=O)NC1CCN(CC(=O)Nc2cccc([N+](=O)[O-])c2)CC1`, the inhibition is reported as 1.46%.
Compound `CCOC(=O)N1CCN(C(=O)COc2ccccc2Cl)CC1` has an inhibition of 4.17%.
`Cc1ccc(-c2noc(CN(C(=O)C(c3ccccc3)c3ccccc3)C(C)C)n2)cc1` gave an inhibition of 5.44%.
`O=C(N/N=C\c1ccc(O)c([N+](=O)[O-])c1)C1COc2ccccc2O1` (stereo not given) gave an inhibition of 21.5%.
For `O=C(NCc1ccc2c(c1)OCO2)C1CCCN(S(=O)(=O)c2cccc3nonc23)C1` (stereo not given), the inhibition was 27.8% (active).
In the case of `COc1ccc(C2C(C(=O)OCC(=O)Nc3ccc(C)cc3)CCC(=O)N2c2ccc(OC)cc2)cc1` (stereo not given), the inhibition is reported as 23.9% (active).
With `O=C(NC1CCCC1)C(c1ccccc1)N(C(=O)c1ccco1)C1CCCC1` (stereo not given) the inhibition was 17.7%.
`Cc1cccc(NC(=S)NC(NC(=O)c2ccco2)C(Cl)(Cl)Cl)c1` (stereo not given) was tested, and the inhibition was 18.2%.
With `Cc1ccc(-c2ccc(C3C(C#N)=C(N)Oc4n[nH]c(C)c43)o2)cc1` (stereo not given) the inhibition was 12.9%.
`C=CCn1c(-c2ccc(F)cc2)n[nH]c1=S` was tested, and the inhibition was 4.9%.
`COc1ccc(-n2c(=O)c3c4c(sc3n(CC(N)=O)c2=O)CCCCC4)cc1` was tested, and the inhibition was 4.45%.
Work on `COc1ccc(C2C(C(=O)OCC(=O)N3CCCCC3)CCC(=O)N2c2ccc(OC)cc2)cc1` (stereo not given) yielded an inhibition of 0.13%.
With `COc1ccc(NC(=O)c2ccccc2NS(=O)(=O)c2ccc(C)cc2)c([N+](=O)[O-])c1` the inhibition was 11.4%.
With `COC(=O)CCP(=O)(O)Cc1ccccc1CP(=O)(O)CCC(=O)OC` the inhibition was 25.9% (active).
For `COC(=O)Nc1ccc(=O)n(Cc2c(Cl)cccc2Cl)c1`, the inhibition was 4.71%.
With `Cc1cc(C(C)(C)C)ccc1OCCN1CCCC1` the inhibition was 8.65%.
`CCOCc1nnc(NC(=O)c2ccc(NC(C)=O)cc2)s1` gave an inhibition of 1.45%.
For `COc1ccc(NC(=O)CSc2nnc(Cc3cccn3C)n2-c2ccc(F)cc2)cc1`, the inhibition was 23.8% (active).
With `Cc1ccc(O)c(-c2cc(C(=O)Nc3ccc(S(=O)(=O)Nc4nccc(C)n4)cc3)[nH]n2)c1` the inhibition was 5.6%.
Work on `Nc1nnc(CC(=O)N/N=C/c2cccc([N+](=O)[O-])c2)s1` yielded an inhibition of -3.46%.
In the case of `Cc1ccccc1-n1c(SC/C(O)=C(\C#N)c2nc3ccccc3[nH]2)nnc1-c1ccncc1`, the inhibition is reported as 13.8%.
Compound `COc1ccc(C(=O)C2CCCN(C(=O)c3cc(C(C)C)no3)C2)cc1F` (stereo not given) has an inhibition of 0.4%.
`COC(=O)C1=NN(C(=O)c2ccc(Br)cc2)C(O)(C(C)(C)C)C1` (stereo not given) was tested, and the inhibition was 53.2%.
Compound `CC(c1ccccc1)C1CC(=O)N(C2CCCCC2)C1=O` (stereo not given) has an inhibition of -0.34%.
Work on `CCOC(=O)Cc1nnc(NC(=O)C(CC)Sc2nc(C)cc(=O)[nH]2)s1` (stereo not given) yielded an inhibition of 11%.
Compound `CCCc1nnc(NC(=O)NCCN2C(=O)C3C4C=CC(C4)C3C2=O)s1` (stereo not given) has an inhibition of 0.7%.
`CCOC(=O)CNC(=O)Cc1ccc(OC)cc1` was tested, and the inhibition was -3.67%.
Work on `O=c1c2ccccc2nnn1Cc1ccccc1Cl` yielded an inhibition of -2.79%.
`CCOC(=O)C1=C2NC(=O)c3ccccc3N2C(=O)C1` was tested, and the inhibition was 7.37%.
For `COc1ccc(-n2c(NC(=O)c3ccc(Br)o3)c(C#N)c3nc4ccccc4nc32)cc1`, the inhibition was 1.59%.
Work on `O=C(NCc1ccccc1)c1onc(CSc2ccccn2)c1C(=O)NCc1ccccc1` yielded an inhibition of 4.51%.
Work on `O=C(COC(=O)c1cccc2ccccc12)Nc1ncc(C(F)(F)F)cc1Cl` yielded an inhibition of 1.24%.
`COC(C[C@@H](O)CC(=O)[C@@H](C)OCc1ccccc1)OC` showed an inhibition of -6.94%.
For `COC(=O)c1ccc(N(C(=O)CNC(=O)c2ccco2)C(C(=O)NC2CCCC2)c2ccco2)cc1` (stereo not given), the inhibition was -1.68%.
Compound `CN(C)CCCNc1ncnc2scc(-c3ccccc3)c12` has an inhibition of -12.9%.
Compound `NS(=O)(=O)c1ccc(CCn2c(=S)[nH]c3ccc(F)cc3c2=O)cc1` has an inhibition of -3.16%.
`COc1ccc(/C=C/C(=O)c2ccccc2)c(OC)c1` gave an inhibition of 10.2%.
`O=C(O)Cc1c(-c2ccccc2)c2cc(Br)ccc2[nH]c1=O` gave an inhibition of 22.3%.
Work on `CSc1cccc(NC(=S)N2CCC(N(C)C3CCCCCC3)CC2)c1` yielded an inhibition of 5.52%.
Compound `O=C(Nc1ccc(F)cc1F)c1ccccc1-c1ccccc1` has an inhibition of -1.46%.
Compound `O=C(c1ccccc1)N1CCC(O)(c2ccc3c(c2)OCO3)CC1` has an inhibition of -2.13%.
`CCOc1ccc(C(=O)N/N=C/c2ccc(-c3ccc(S(=O)(=O)Nc4ncccn4)cc3)o2)cc1` was tested, and the inhibition was 55.9% (active).
Work on `CC12CCCCC1c1ccccc1C(=NCC(=O)O)N2` (stereo not given) yielded an inhibition of 2.45%.
For `Cc1ccc(C(=O)c2coc3ccc(O)c(Cl)c23)cc1`, the inhibition was 2.57%.
`O=c1nc(/C=C/c2ccc(-c3ccc(F)cc3)o2)cc(C(F)(F)F)[nH]1` was tested, and the inhibition was 27.6% (active).
Compound `CCN(CC)c1ccc(/C=C2/C(=O)ON=C2C)cc1` has an inhibition of 15.8%.
Work on `Oc1[nH]c2ccccc2c1/C=N/N1CCCCC1` yielded an inhibition of -0.99%.
`CC(C)CN(C(=O)CSc1nnc2ccccn12)c1c(N)n(CC(C)C)c(=O)[nH]c1=O` was tested, and the inhibition was 6.58%.
In the case of `CC(C)CSc1nc2ccccc2n1CC(N)=O`, the inhibition is reported as -7.7%.
In the case of `CC1=CN2C(=N)/C(=C/c3ccc(C)o3)C(=O)N=C2S1`, the inhibition is reported as 20.6%.
With `O=C(CSc1nc2ccccc2nc1SCC(=O)N1CCOCC1)N1CCOCC1` the inhibition was 6.36%.
Compound `O=C(Nc1cc(S(=O)(=O)Nc2ccc(Cl)cc2)ccc1O)c1ccc(S(=O)(=O)N2CCCCCC2)cc1` has an inhibition of 0.01%.
In the case of `O=C1c2ccccc2C(=O)N1Cc1ccco1`, the inhibition is reported as 3.2%.
For `CC(C)CN(Cc1c(O)ccc2c3c(c(=O)oc12)CCC3)CC(C)C`, the inhibition was 34.7%.
Compound `CC(C)(C)NC(=O)CN(Cc1ccc2c(c1)OCO2)C(=O)CCC(=O)Nc1nccs1` has an inhibition of 3.84%.
In the case of `Cc1cccc(NC(=O)CCCN2C(=O)c3ccccc3C2=O)n1`, the inhibition is reported as -6.68%.
`O=C(N/N=C/c1cccc(O)c1)c1ccc(NC(=O)c2cccc([N+](=O)[O-])c2)cc1` was tested, and the inhibition was 3.44%.
`CC(=O)Nc1sc(C)c(C)c1C(=O)Nc1ccc(C)cc1` was tested, and the inhibition was 10.1%.
`CCOC(=O)c1cc(-c2cccc([N+](=O)[O-])c2)on1` gave an inhibition of 7.98%.
Work on `O=[n+]1c2c(n([O-])c3ccccc31)CCCC2` yielded an inhibition of 2.78%.
`Cc1cc(C(=O)COC(=O)C2=NNC(=O)CC2)c(C)n1CCc1ccccc1` gave an inhibition of 5.78%.
Compound `O=c1c2[nH]c3ccccc3c2ncn1CCN1CCCCC1` has an inhibition of 8.11%.
`CC1Nc2ccccc2C(=O)N1NS(=O)(=O)c1ccccc1` (stereo not given) showed an inhibition of 1.49%.
Work on `C/C(=N\NC(=O)c1ccc(-c2ccccc2)cc1)C1C(=O)c2ccccc2C1=O` yielded an inhibition of -1.49%.
With `O=C(O)C(CO)N=Cc1c(O)c2ccccc2oc1=O` (stereo not given) the inhibition was 20.4%.
With `COC(=O)C1=C(C)NC(C)=C(C(=O)OC)C1c1ccc(-c2cccc([N+](=O)[O-])c2)o1` the inhibition was 7.62%.
Work on `CC(NC(=O)COc1ccc(N(C)S(=O)(=O)c2ccccc2)cc1)c1ccccc1` (stereo not given) yielded an inhibition of 1.27%.
`COc1cc2c(cc1OC)C(c1cccs1)NCC2` (stereo not given) showed an inhibition of 0.84%.
With `O=C(CSc1ccc2nnc(-c3ccncc3)n2n1)Nc1ccc2c(c1)OCO2` the inhibition was 5.11%.
With `Cc1ccc(N=Nc2c(C)[nH]n(-c3ccccc3)c2=O)c(C)c1` the inhibition was 3.7%.
For `CCCn1nnc(NC(=S)NC(=O)C(C)(C)C)n1`, the inhibition was 7.37%.
For `COc1cc(C2c3c(-c4ccccc4)n[nH]c3C(=O)N2c2ccc(C(=O)O)cc2)ccc1O` (stereo not given), the inhibition was 14.8%.
Compound `Cc1ccnc(NS(=O)(=O)c2cnc(Cl)c(Br)c2)c1` has an inhibition of 4.88%.
In the case of `O=C(O)c1ccccc1-c1nc2ccccc2[nH]1`, the inhibition is reported as 0.23%.
Compound `Cc1csc(NC(=O)CSc2nc(C(C)C)nc3c2c(=O)n(C)c(=O)n3C)n1` has an inhibition of -1.73%.
For `CCOC(=O)Cc1nnc(NC(=O)CSc2nnc3c4ccccc4n(C)c3n2)s1`, the inhibition was 14%.
`COc1ccc(F)cc1S(=O)(=O)Nc1ccc(C)cc1` showed an inhibition of -1.13%.
With `Cc1ccccc1NC(=O)CN1C(=O)C2C3CC(C(Br)C3Br)C2C1=O` (stereo not given) the inhibition was 5.98%.
